Results taken from PubChem BioAssay (Tox21).
Several values for one entry are separate records, joined by “and”; a condition that tells them apart may be missing. Equal entries are not always repeated. Records with an inconclusive call do not appear. Activity calls are given as the source filed them. Unless noted, the call rests on the fitted dose curve; in most records, active means well fitted curve in the direction sought with a large enough effect in the repeat runs; inconclusive means weak or mixed curves; inactive means no such curve, though single readings can be large; an effect the other way counts as inactive or inconclusive.

Experiments:
[1] = qHTS assay to identify small molecule agonists of the estrogen receptor alpha (ER-alpha) signaling pathway in the presence of an antagonist - cell viability counter screen (AID 1259386); details: VM7Luc4E2 viability, CellTiter-Fluor fluorescence, 22 h; series mostly up to 92.4 µM;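 further: cells exposed to compounds for 22 h at 37 °C before the viability read; nearly all actives have a fitted effect of over 30% in size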
Method in brief: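 Read-out: CellTiter-Fluor fluorescence after 1hr reagent incubation, measured in the same wells as the luciferase readout. VM7Luc4E2 cells were exposed to 15 compound concentrations with 10.0nM ICI-182,780 for 22hr at 37C.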

[2] = molecular target: Progesterone receptor (Homo sapiens) (UniProt P06401); assay: qHTS assay to identify small molecule agonists of the progesterone receptor (PR) signaling pathway (AID 1346784; calls by dose curve; further: nearly all actives have a fitted effect of over 30% in size); details: PR-UAS-bla HEK293T, beta-lactamase FRET ratio, 16 h; series mostly up to 92.4 µM
Sequence of Progesterone receptor (Homo sapiens) (P06401 whole entry, looked up): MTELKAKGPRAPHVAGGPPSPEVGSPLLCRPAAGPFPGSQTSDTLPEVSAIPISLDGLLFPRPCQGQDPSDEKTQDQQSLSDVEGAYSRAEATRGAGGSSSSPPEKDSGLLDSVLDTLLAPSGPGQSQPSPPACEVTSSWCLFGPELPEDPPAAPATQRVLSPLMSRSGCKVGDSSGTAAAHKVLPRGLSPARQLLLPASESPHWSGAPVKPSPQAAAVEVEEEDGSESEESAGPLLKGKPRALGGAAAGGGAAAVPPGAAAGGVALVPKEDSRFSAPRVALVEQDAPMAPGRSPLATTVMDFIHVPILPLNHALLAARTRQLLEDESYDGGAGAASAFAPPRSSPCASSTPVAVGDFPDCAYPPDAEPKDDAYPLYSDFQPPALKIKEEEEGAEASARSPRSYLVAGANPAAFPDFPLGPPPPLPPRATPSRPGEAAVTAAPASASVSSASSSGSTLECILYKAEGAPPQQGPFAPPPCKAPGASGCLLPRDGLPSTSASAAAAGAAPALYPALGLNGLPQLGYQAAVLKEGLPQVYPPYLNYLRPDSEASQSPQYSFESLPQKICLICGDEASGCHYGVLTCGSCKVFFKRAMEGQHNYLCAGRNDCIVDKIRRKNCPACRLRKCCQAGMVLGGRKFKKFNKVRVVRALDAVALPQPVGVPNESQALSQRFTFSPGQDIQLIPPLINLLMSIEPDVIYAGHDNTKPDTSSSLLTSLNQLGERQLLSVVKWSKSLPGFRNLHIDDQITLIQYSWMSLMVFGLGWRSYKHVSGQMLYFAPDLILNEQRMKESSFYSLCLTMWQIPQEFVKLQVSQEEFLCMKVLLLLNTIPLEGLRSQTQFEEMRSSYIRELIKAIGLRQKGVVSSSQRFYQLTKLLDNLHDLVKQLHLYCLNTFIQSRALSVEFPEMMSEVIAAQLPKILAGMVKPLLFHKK
Method in brief: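 Reporter assay, GripTite PR-UAS-bla HEK 293T cells: 16 hr exposure to DMSO-dissolved compounds at 37C, 5% CO2, in steroid-depleted (2% charcoal-stripped FBS) medium; beta-lactamase measured by FRET fluorescence.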

[3] = molecular target: Progesterone receptor (Homo sapiens) (UniProt P06401); assay: qHTS assay to identify small molecule antagonists of the progesterone receptor (PR) signaling pathway (AID 1346795; active means well fitted inhibition curve with a large enough effect in the signal ratio in the repeat runs, not every such curve was filed as active; the % refers to the signal ratio; further: potency means the concentration at half of the fitted maximal effect); details: PR-UAS-bla HEK293T, beta-lactamase FRET ratio, 16 h; series mostly up to 92.4 µM
Method in brief: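 Stimulus R5020 at 1 nM final; cells HEK293T PR-UAS-bla; medium with 2% charcoal-stripped FBS; compound exposure 16 hr at 37C, 5% CO2; detection by FRET beta-lactamase substrate, 2 hr, room temperature.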

[4] = qHTS assay to identify small molecule antagonists of the progesterone receptor (PR) signaling pathway - cell viability counter screen (AID 1346798); details: PR-UAS-bla HEK293T viability, CellTiter-Glo luminescence, 16 h; series mostly up to 92.4 µM; further: nearly all actives have a fitted effect of over 50% in size
Method in brief: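 In the same plates used for the beta-lactamase readout, cell viability of compound- and R5020-treated PR-UAS-bla HEK293T cells (16 hr, 37C) was assessed by CellTiter-Glo luminescence.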

[5] = qHTS assay to identify small molecule agonists of the progesterone receptor (PR) signaling pathway - cell viability counter screen (AID 1346799; calls by dose curve; further: nearly all actives have a fitted effect of over 45% in size); details: PR-UAS-bla HEK293T viability, CellTiter-Glo luminescence, 16 h; series mostly up to 92.4 µM
Method in brief: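 Multiplexed viability read: CellTiter-Glo luminescence, 30 min RT, following LiveBLAzer FRET measurement on PR-UAS-bla HEK293T cells exposed to compounds 16 hr.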

[6] = qHTS assay to identify small molecule antagonists of the TGF-beta/Smad signaling pathway - cell viability counter screen (AID 1346824); details: SBE-bla HEK293T viability, CellTiter-Glo luminescence; series mostly up to 76.8 µM; further: nearly all actives have a fitted effect of over 50% in size
Method in brief: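 SBE-bla HEK 293T cells were plated overnight at 37 C, then given compounds in DMSO plus TGF-beta1 (added as 0.25 ng/mL solution) for 5 hr. After the bla read, CellTiter-Glo was added to the same wells and luminescence read after 30 min at room temperature.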

[7] = qHTS assay to identify small molecule agonists of the TGF-beta/Smad signaling pathway - cell viability counter screen (AID 1346829); details: SBE-bla HEK293T viability, CellTiter-Glo luminescence, 5 h; series mostly up to 76.8 µM; further: top concentration of the series differs between compounds; nearly all actives have a fitted effect of over 45% in size
Method in brief: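 Same-well cytotoxicity: CellTiter-Glo added after the 2 hr room-temperature beta-lactamase substrate step, luminescence measured 30 min later; cells had 5 hr of compound at 37 C.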

[8] = qHTS assay to identify small molecule agonists of the TGF-beta/Smad signaling pathway (AID 1346859; active means well fitted activation curve with a large enough effect in the signal ratio in the repeat runs, not every such curve was filed as active; the % refers to the signal ratio); details: SBE-bla HEK293T, TGF-beta/Smad beta-lactamase reporter, 5 h; series mostly up to 76.8 µM
Method in brief: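 Screening used HEK 293T SBE-bla cells at 4,000/well. Test agents: 5 hr, 37 C. Detection: FRET substrate, 2 hr RT, then excitation 405 nm with emissions at 460 and 530 nm.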

[9] = molecular target: Thyrotropin-releasing hormone receptor (Homo sapiens) (UniProt P34981); assay: qHTS assay to identify small molecule antagonists of the thyrotropin-releasing hormone receptor (TRHR) signaling pathway (AID 1346877; active means well fitted inhibition curve with a large enough effect in the repeat runs, not every such curve was filed as active); details: TRHR-HEK293, TRH-induced calcium fluorescence, antagonist mode; series mostly up to 51.3 µM
Sequence of Thyrotropin-releasing hormone receptor (Homo sapiens) (P34981 whole entry, looked up): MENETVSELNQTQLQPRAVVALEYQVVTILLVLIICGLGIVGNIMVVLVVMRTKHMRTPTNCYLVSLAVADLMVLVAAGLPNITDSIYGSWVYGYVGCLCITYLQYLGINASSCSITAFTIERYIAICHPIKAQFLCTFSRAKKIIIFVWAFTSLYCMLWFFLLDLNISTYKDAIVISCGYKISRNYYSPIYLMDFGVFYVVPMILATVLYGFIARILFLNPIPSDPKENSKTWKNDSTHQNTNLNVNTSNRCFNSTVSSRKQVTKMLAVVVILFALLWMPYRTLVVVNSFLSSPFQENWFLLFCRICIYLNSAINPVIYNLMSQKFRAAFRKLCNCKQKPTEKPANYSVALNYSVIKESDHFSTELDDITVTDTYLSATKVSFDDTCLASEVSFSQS
Method in brief: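 HEK293/TRHR cells, 18 h, 37 °C; Ca2+ dye 2 h; cpd 5 min RT; TRH 1 nM final; fluorescence read 3 min, 1 s intervals; 15 concs, triplicate.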

[10] = molecular target: Thyrotropin-releasing hormone receptor (Homo sapiens) (UniProt P34981); assay: qHTS assay to identify small molecule agonists of the thyrotropin-releasing hormone receptor (TRHR) signaling pathway (AID 1346891; calls by dose curve); details: TRHR-HEK293 calcium fluorescence, agonist mode; series mostly up to 57.6 µM
Method in brief: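 Readout was intracellular calcium fluorescence in TRHR-Hek293 cells. Cells were incubated 18 h, dye-loaded 2 h at 37 °C, and treated with compound in agonist mode.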

[11] = Human pregnane X receptor (PXR) small molecule agonists, qHTS cell viability counter screen (AID 1346977); details: PXR-Luc HepG2 viability, CellTiter-Fluor, 24 h; series mostly up to 92.4 µM; further: nearly all actives have a fitted effect of over 50% in size
Method in brief: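 In each well, the PXR reporter HepG2 line was checked for viability: CellTiter-Fluor reagent added 23hr post-dosing, fluorescence read after 1hr incubation at 37C.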

[12] = Caspase-3/7 induction in HepG2 cells by small molecules, qHTS assay (AID 1346978); details: HepG2 caspase-3/7 activation, Caspase-Glo luminescence, 17 h; series mostly up to 92.4 µM; further: nearly all actives have a fitted effect of over 15% in size
Method in brief: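 Wild-type HepG2 cells (2,000/well) were settled 5 h at 37 C, 5% CO2, then exposed to compounds in DMSO for 17 h. Caspase-3/7 activity was read by luminescence 30 min after adding Caspase-Glo 3/7 reagent at room temperature.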

[13] = Caspase-3/7 induction in CHO-K1 cells by small molecules, qHTS cell viability counter screen (AID 1346979); details: CellTiter-Fluor fluorescence, 17 h; series mostly up to 92.4 µM; further: nearly all actives have a fitted effect of over 35% in size; further: potency means the concentration at half of the fitted maximal effect
Method in brief: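 Following a 5hr settling period, CHO-K1 cells at 1,500 per well received DMSO-dissolved compounds. Cell viability was quantified 16hr later by CellTiter-Fluor fluorescence, measured after 1hr with reagent at 37C.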

[14] = Caspase-3/7 induction in HepG2 cells by small molecules, qHTS cell viability counter screen (AID 1346981); details: CellTiter-Fluor fluorescence, 17 h; series mostly up to 92.4 µM; further: nearly all actives have a fitted effect of over 30% in size
Method in brief: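 Fluorescence read-out of live-cell protease activity (CellTiter-Fluor) after 1 hr with reagent. This was measured in the same wells as the caspase-3/7 luminescence, on HepG2 cells exposed to DMSO-dissolved compounds for 16 hr at 37 C.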

[15] = molecular target: Nuclear receptor subfamily 1 group I member 2 (Homo sapiens) (UniProt O75469); assay: Human pregnane X receptor (PXR) small molecule agonists, qHTS assay (AID 1346982); details: PXR-Luc HepG2, CYP3A4 luciferase reporter, 24 h; series mostly up to 92.4 µM; further: nearly all actives have a fitted effect of over 35% in size; further: potency means the concentration at half of the fitted maximal effect
Sequence of Nuclear receptor subfamily 1 group I member 2 (Homo sapiens) (O75469 whole entry, looked up): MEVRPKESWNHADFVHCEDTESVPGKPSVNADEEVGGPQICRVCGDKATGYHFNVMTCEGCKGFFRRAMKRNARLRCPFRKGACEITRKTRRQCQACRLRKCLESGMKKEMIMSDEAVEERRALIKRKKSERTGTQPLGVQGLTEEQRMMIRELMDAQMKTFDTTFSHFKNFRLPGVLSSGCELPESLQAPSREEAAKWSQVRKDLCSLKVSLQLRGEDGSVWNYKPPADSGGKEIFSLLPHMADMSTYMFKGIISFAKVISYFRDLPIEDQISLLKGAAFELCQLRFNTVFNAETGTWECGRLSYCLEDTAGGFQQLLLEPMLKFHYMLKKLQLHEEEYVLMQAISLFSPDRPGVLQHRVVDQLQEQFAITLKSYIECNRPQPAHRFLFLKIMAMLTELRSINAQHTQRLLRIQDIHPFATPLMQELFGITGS
Method in brief: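 HepG2 PXR-Luc reporter line, 5% charcoal-stripped FBS; 5 hr pre-incubation, compound (DMSO) 24 hr at 37 C/5% CO2; ONE-Glo 30 min RT; luminescence read-out.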

[16] = molecular target: Acetylcholinesterase (Homo sapiens) (UniProt P22303); assay: Acetylcholinesterase (AChE) small molecule antagonists: colormetric cell-based qHTS assay (AID 1347395; calls by dose curve; further: nearly all actives have a fitted effect of over 30% in size; further: potency means the concentration at half of the fitted maximal effect); details: SH-SY5Y cells AChE activity, colorimetric (Ellman); series mostly up to 115 µM
Sequence of Acetylcholinesterase (Homo sapiens) (P22303 whole entry, looked up): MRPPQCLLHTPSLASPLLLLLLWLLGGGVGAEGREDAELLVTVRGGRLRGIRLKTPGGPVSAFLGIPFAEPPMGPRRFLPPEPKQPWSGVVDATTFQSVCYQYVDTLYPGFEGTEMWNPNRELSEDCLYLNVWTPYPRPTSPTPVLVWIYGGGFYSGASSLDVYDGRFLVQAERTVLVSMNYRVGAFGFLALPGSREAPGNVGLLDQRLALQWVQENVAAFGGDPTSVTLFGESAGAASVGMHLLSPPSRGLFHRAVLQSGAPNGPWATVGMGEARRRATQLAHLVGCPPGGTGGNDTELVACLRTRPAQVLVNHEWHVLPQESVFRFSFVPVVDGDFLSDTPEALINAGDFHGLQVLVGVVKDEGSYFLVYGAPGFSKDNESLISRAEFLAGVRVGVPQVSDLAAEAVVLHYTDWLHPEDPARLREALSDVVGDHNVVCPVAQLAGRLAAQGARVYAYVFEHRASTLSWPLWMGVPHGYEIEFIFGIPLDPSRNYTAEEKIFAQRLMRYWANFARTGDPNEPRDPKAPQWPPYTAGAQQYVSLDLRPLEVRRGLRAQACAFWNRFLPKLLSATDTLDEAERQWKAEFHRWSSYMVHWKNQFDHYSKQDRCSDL
Method in brief: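 After overnight attachment at 37 C, SH-SY5Y cells get 30 min compound exposure; detection cocktail (acetylthiocholine, DTNB) then incubates 90 min at 37 C, and absorbance reflects AChE-generated thiocholine.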

[17] = Caspase-3/7 induction in CHO-K1 cells by small molecules, qHTS assay (AID 1346980); details: CHO-K1 caspase-3/7 induction, Caspase-Glo luminescence, 17 h; series mostly up to 92.4 µM; further: nearly all actives have a fitted effect of over 15% in size
Method in brief: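 Wild-type cells were seeded at 1,500 per well and settled 5 hr at 37 C, 5% CO2, then exposed to DMSO-dissolved compounds for 17 hr. Caspase-Glo 3/7 reagent was added, and luminescence was read after 30min at room temperature.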

Measured: Potency

Cc1ccc(OP(=O)(Oc2ccccc2)Oc2ccccc2)cc1
inactive: [1] | [2] | [4] | [5] | [6] | [7] | [8] | [9] | [10] | [11] | [12] | [13] | [14]
active: [3] 15.6 µM | [15] 13.9 µM | [16] 20.3 µM

COc1ccc(OC)c(CC(C)N)c1 (stereo unspecified)
inactive: [1] | [2] | [3] | [4] | [5] | [6] | [7] | [8] | [9] | [10] | [11] | [12] | [13] | [17] | [14] | [15] | [16]

CCS(=O)(=O)c1cccnc1S(=O)(=O)NC(=O)Nc1nc(OC)cc(OC)n1
inactive: [1] | [2] | [3] | [4] | [5] | [6] | [7] | [8] | [9] | [10] | [11] | [12] | [13] | [17] | [14] | [16]

CC(C)CC(C)N (stereo unspecified)
inactive: [1] | [2] | [3] | [4] | [5] | [6] | [7] | [8] | [9] | [10] | [11] | [12] | [13] | [17] | [14] | [15] | [16]

CCSC(C)CC1CC(=O)C(/C(CC)=N/OC/C=C/Cl)=C(O)C1 (stereo unspecified)
inactive: [1] | [2] | [3] | [4] | [5] | [6] | [7] | [8] | [9] | [10] | [11] | [12] | [13] | [17] | [14] | [15]
active: [16] 30.9 µM

Nc1ccccc1C(=O)Oc1ccc2ccccc2c1
inactive: [1] | [2] | [4] | [5] | [6] | [7] | [8] | [9] | [10] | [11] | [12] | [17] | [14] | [16]
active: [3] 30.6 µM | [15] 27.3 µM

Fc1cccc(Cl)c1CCl
inactive: [1] | [2] | [3] | [4] | [5] | [6] | [7] | [8] | [9] | [10] | [12] | [13] | [17] | [14] | [15] | [16]

O=C/C(Cl)=C(/Cl)C(=O)O
inactive: [1] | [2] | [3] | [4] | [5] | [6] | [7] | [8] | [9] | [10] | [11] | [12] | [14] | [15] | [16]
active: [13] 38.5 µM and 30.6 µM
